Compound activity: PubChem, several laboratories
Rows were chosen to be rich in hits. Some 5.3% of all compounds tested hit in one or more screens of this group.
Measles CPE: compounds protecting cells from measles virus cytopathic effect, primary screen, measles RdRp inhibitor project, single point, MLSMR library, absorbance; Measles virus-infected cells, CPE protection; protection (pct of control), % at 4 µM; 140,000 tested, 1.5% active; in the data active means protection mostly above about 24%, no sharp cut-off; inactive means mostly below about 26%
MT1-MMP txn act: MT1-MMP promoter reporter activation – cell-based, luciferase luminescence, primary screen; HT1080 MT1-MMP promoter luciferase reporter, overnight; hits give high values; activation factor at 10 µM; 86,000 tested, 0.16% active; AID 750, 2007;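 active means activation factor of at least 2 for MT1-MMP transcription at 10 µM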
PostGolgi ctrl: growth inhibition of yeast control strain, primary screen, counter-screen for post-Golgi transport modulator project; efflux-deficient yeast background strain, growth absorbance A615, 16 h; inhibition, % at 10 µM; 98,000 tested, 5% active; AID 738, 2007
PostGolgi yeast: phenotypic screen on post-Golgi transport, primary screen. post-Golgi transport phenotypic cell assay. 98,000 tested, 0.9% active. inhibition, % at 10 µM;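 further: yeast cells grown in 1536-well plates; yeast grown about 18 h at 30C before absorbance read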
An asterisk follows results filed as active; . = no result given; ! = not active in a repeat. Unless noted, no stated cut-off is given here; in the data, active means inhibition above about 30%; inactive means the rest.

SMILES | Measles CPE | MT1-MMP txn act | PostGolgi ctrl | PostGolgi yeast
Cc1ccc(-c2ccc(=O)[nH]n2)cc1 | 3.4 | 1.1 | 5.0 | 8.2
O=C(Cc1ccc(Cl)cc1)NCCCn1ccnc1 | 15.0 | . | -1.6 | 29.9
CCC(c1nnnn1Cc1ccco1)N1CCN(c2cc(Cl)ccc2C)CC1 (configuration not stated) | 4.3 | 1.3 | 56.5* | 4.3
CC(C)CCNC(=O)c1ccc(Cl)c(NC(=O)Cc2ccccc2)c1 | 6.1 | . | . | .
Cc1ccccc1Cn1c2ccccc2c2cnn(CC(=O)N3CCN(c4ccccc4)CC3)c(=O)c21 | 11.3 | . | 42.3* | 0.0
COc1ccc(-n2nnnc2SCC(=O)c2cc3ccccc3o2)cc1 | 2.7 | 1.1 | 35.1* | 0.9
COc1ccc(NC(=O)C2CCN(S(=O)(=O)c3c(C)noc3C)CC2)cc1Cl | 2.2 | 1.1 | 16.8 | 5.0
O=C(CCSc1nnc(-c2ccco2)o1)Nc1ccc(Cl)cc1 | 24.6 | 1.2 | 4.1 | 5.7
CC1Cc2ccccc2N1c1nc(C2CC2)nc2c1nnn2Cc1ccccc1 (configuration not stated) | 22.1 | 1 | . | .
Cc1cc(C(=O)Cn2nc(C(=O)O)c3ccccc3c2=O)c(C)n1-c1ccc(F)cc1 | 30.4 | . | . | .
O=C(/C=C/Nc1ccc(Cc2ccc(N/C=C/C(=O)C(F)(F)F)cc2)cc1)C(F)(F)F | 25.5 | . | . | .
Cn1c(SCC(=O)n2c3c(c4ccccc42)CCCC3)nnc1-c1ccccc1 | 5.0 | 1.1 | 33.8* | -0.5
c1ccc(N2CCN(Cc3nnnn3C3CCCCC3)CC2)cc1 | 4.3 | 1.1 | 0.5 | -1.2
COC(=O)Nc1ccc(S(=O)(=O)N2c3ccccc3CCC2C)cc1 (configuration not stated) | 9.2 | 1.1 | 34.2* | -2.4
COc1nc(N/N=C/c2ccccc2F)nc(N2CCCCC2)n1 | 8.3 | . | 0.5 | 17.0
CCSc1nnc(NC(=O)c2ccc3c(c2)OCO3)s1 | 6.7 | 0.7 | 40.6* | 9.6
S=C(N/N=C1\C2CN3CCN(C2)CC1(c1ccccc1)C3)Nc1ccccc1 | 12.3 | . | . | .
O=C(COC(=O)c1cccs1)c1ccccc1 | 16.1 | 1.5 | 6.2 | -5.5
Cc1nn(C)cc1/C=C/C(=O)c1ccc(O)cc1 | 8.8 | . | . | .
COc1ccc2c(C(=O)CN3CCN(c4ccccc4)CC3)c[nH]c2c1 | 27.6* | 1 | 8.0 | 4.0
COc1ccccc1NC(=O)CSc1nc2ccccc2cc1Cc1ccccc1 | 17.1 | . | 7.6 | 0.2
O=C(CN(Cc1ccccc1)S(=O)(=O)c1ccc(S(=O)(=O)N2CCOCC2)cc1)Nc1ccccc1 | 6.5 | . | . | .
Cc1ccc(Cn2ccc(NC(=O)c3nc4ncccn4n3)n2)cc1 | 39.4* | 1.4 | 1.1 | -0.9
CCn1cc(/C=N\NC(=O)C2(C)CC2(Cl)Cl)c(C)n1 (configuration not stated) | 13.3 | . | . | .
CCOCCCNC(=O)c1cn(C)c2ccc(S(=O)(=O)N(C)C3CCCCC3)cc2c1=O | 12.9 | 1 | 8.2 | -0.5
SMILES | Measles CPE | MT1-MMP txn act | PostGolgi ctrl | PostGolgi yeast
Cc1ccc(Cn2c(SCC(C)C)nc3c2c(=O)[nH]c(=O)n3C)cc1 | 8.4 | . | 11.4 | -7.4
O=C(CSc1nc2sc3c(c2c(=O)n1Cc1ccco1)CCC3)N1CCc2ccccc21 | . | 1 | . | .
Cc1cccc(NC(=O)Cc2noc3ccccc23)c1 | 12.3 | 2.1* | . | .
Cc1ccc(NS(=O)(=O)c2ccc(Cl)s2)cc1S(=O)(=O)N(C)C | 14.1 | . | . | .
COc1cccc(Cn2c(C3CC3)nc3ccc(NC(=O)c4ccco4)cc3c2=O)c1 | 0.1 | 1.1 | 30.7* | 2.9
CON1C(=O)C(=O)N(OC)C(C)(C)C1C (configuration not stated) | 4.9 | . | 31.0* | 5.3
CCOC(=O)C1CCN(C(=O)C2CCN(S(=O)(=O)c3cccc4cccnc34)CC2)CC1 | 5.7 | 1.1 | 31.6* | 4.0
CCN(CC)C(=O)c1ccc(S(=O)(=O)N2CCC(c3nc4ccccc4s3)CC2)cc1 | 9.7 | 1.2 | . | .
CSc1nc2ccc(NS(=O)(=O)c3ccc(Cl)s3)cc2s1 | 5.5 | 1.2 | 39.8* | -0.8
COCCCn1c2nc3ccccc3nc2c2c(=O)n(-c3ccccc3OC)cnc21 | 7.8 | 1 | 3.6 | 34.5*
CCOc1ccccc1C1C2C(=O)N(c3ccccc3)C(=O)C2ON1c1ccccc1 (configuration not stated) | 47.2* | 1.2 | 9.8 | 0.2
O=C(Oc1cccc(Br)c1)c1cccnc1 | 18.5 | 1 | 33.5* | 12.0
CCCCCCNC(=O)Cc1c(O)c2ccccc2[nH]c1=O | 23.2 | 1 | 9.5 | -2.3
c1ccc(CCc2nn3c(C4COc5ccccc5O4)nnc3s2)cc1 (configuration not stated) | 9.7 | 1.4 | 30.7* | 5.4
CC(C(=O)N(C1CC1)C1(C(=O)Nc2ccccc2)CCCC1)N1C(=O)c2ccccc2C1=O (configuration not stated) | 26.1 | 1.1 | 45.0* | 1.6
CC(C)c1ccc(C(=O)CSc2n[nH]c(-c3ccncc3)n2)cc1 | 16.1 | 1 | 62.5* | 95.4*
COC(=O)C(C(=O)OC)C(C)C(C(=O)OC)C(=O)OC | 7.3 | 1.1 | 5.0 | -0.3
CCOC(=O)CNC(=O)c1sc(NC(=O)c2cccc(F)c2)nc1C | 44.2 | . | 34.7* | -2.2
CCCSc1nc(NCc2ccco2)c2c3c(sc2n1)COC(C)(C)C3 | 6.2 | 1.2 | 47.1* | -1.2
O=C(NC1CCCCC1)C(c1cc2c(cc1[N+](=O)[O-])OCO2)N1CCCCC1 (configuration not stated) | 5.3 | . | . | .
COc1ccc(N(C)C(=O)CCS(=O)(=O)c2cccc3nonc23)c(OC)c1 | 3.5 | . | 33.6* | -1.1
COC(=O)C(C)NC(=O)c1ccc(C(C)(C)C)cc1 (configuration not stated) | 6.5 | . | . | .
CCOC(=O)/C=C(\C)Sc1cc(=O)oc2ccccc12 | 2.9 | 1.3 | 32.7* | 8.4
CCOC(=O)c1oc2ccccc2c1NC(=O)c1ccccc1OC | 10.4 | 1.1 | 69.8* | 14.9
Cc1c(N/N=C(\C#N)C(=O)c2ccccc2)c(=O)n(-c2ccccc2)n1C | 1.5 | . | . | .
SMILES | Measles CPE | MT1-MMP txn act | PostGolgi ctrl | PostGolgi yeast
CC1(C)CC(=O)C(=C2SCCCS2)C(=O)C1 | 3.0 | . | . | .
Cc1nc(-c2ccc3c(c2)OCO3)cs1 | 17.1 | 1.1 | 9.6 | -0.5
Cc1cc(C)c(S(=O)(=O)NCCn2ccc3ccccc32)c(C)c1 | 2.5 | . | 56.9* | -0.2
COc1ccc(CSc2nc(C)cc(=O)[nH]2)cc1Br | 2.3 | 1 | 16.9 | -5.3
O=C(Nc1nc(-c2ccccc2)ns1)c1cccs1 | 33.2* | 1.3 | 27.8 | 12.8
Cc1ccc(C(=O)c2c(C)oc3c2C(=O)C(=O)c2ccccc2-3)cc1 | 2.9 | 1.5 | -5.5 | 28.8
CCCc1cc2c(n1Cc1ccc(OC)cc1)C(C)C1CN(C(=O)c3ccccc3)C(C)(C(=O)OC)C21 (configuration not stated) | . | 1.1 | . | .
